These results are taken from PubChem BioAssay (NCATS).

One assay has as its system CASKI. Kind of assay: Primary qHTS to identify gynecologic anti-cancer compounds using libraries of approved drugs and bioactive compounds (AID 1345084). Further: nearly all actives have a fitted effect of over 55% in size. Conditions: Gynecologic cancer cell panel viability, ATPlite luminescence, 48 h; series mostly up to 57.5 µM. The gist of the method: (§1)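 Cell viability after 48 h drug treatment, ATPlite luminescence readout; five doses.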
(In general: qHTS replaces the single test concentration by a dilution series.)

The next assay has as its system Es-2. Described as above. Conditions: Gynecologic cancer cell panel viability, ATPlite luminescence, 48 h; series mostly up to 57.5 µM. The gist of the method: as §1
A general note: In ATP-based viability assays light output follows the ATP content of the culture.

A further assay relates to HeLa. Described as above. Conditions: Gynecologic cancer cell panel viability, ATPlite luminescence, 48 h; series mostly up to 57.5 µM. The gist of the method:
as §1

A further assay has as its system Hek293T. The assay is described as above. The settings on record: Gynecologic cancer cell panel viability, ATPlite luminescence, 48 h, control line for the selectivity index; series mostly up to 57.5 µM. The gist of the method:
as §1

The next assay concerns JEG-3. The description is as above. The settings on record: Gynecologic cancer cell panel viability, ATPlite luminescence, 48 h; series mostly up to 57.5 µM. The gist of the method:
as §1

The next assay deals with OV90. Described as above. The settings on record: Gynecologic cancer cell panel viability, ATPlite luminescence, 48 h; series mostly up to 57.5 µM. The gist of the method:
as §1

A further assay concerns PA-1. The assay is described as above. Conditions: Gynecologic cancer cell panel viability, ATPlite luminescence, 48 h; series mostly up to 57.5 µM. The gist of the method: as §1
The subject of a further assay is SKOV3. The assay is described as above. The settings on record: Gynecologic cancer cell panel viability, ATPlite luminescence, 48 h; series mostly up to 57.5 µM. The gist of the method:
as §1

For another assay, the system named is Tov-21-G. The description is as above. The settings on record: Gynecologic cancer cell panel viability, ATPlite luminescence, 48 h; series mostly up to 57.5 µM. The gist of the method:
as §1

The next assay deals with Tov112D. Described as above. The settings on record: Gynecologic cancer cell panel viability, ATPlite luminescence, 48 h; series mostly up to 57.5 µM. The gist of the method:
as §1

The nature of assay [1]: Drug repurposing screens with cells derived from glioblastoma tumor samples (AID 1345199). Further: nearly all actives have a fitted effect of over 40% in size. The settings on record: GBM patient neurospheres viability, ATP luminescence, 48 h. The gist of the method:
(§2)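 Four patient lines of CD133+ GBM neurospheres were screened at several concentrations; hits were retested in those lines plus three slower-growing GBM lines, using 48-hour treatment and ATP-based viability.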

The next assay relates to astro. The assay is described as above. Conditions: viability, ATP luminescence, 48 h; series mostly up to 45.9 µM. The gist of the method:
as §2

A short description of assay [2]: qHTS assay to identify inhibitors of the type 1 interferon - major histocompatibility complex class I in skeletal muscle: Counter screen cell viability and HiBit confirmation (AID 1347412). On all read-outs here: nearly all actives have a fitted effect of over 60% in size. The settings on record: iHSKM muscle cells + IFN-b, HiBiT or CellTiter-Glo, 24 h; for Potency: HiBiT; for activity change, negative = inhibition: Viability, at 45.9 µM (top of the series). The gist of the method:
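HLA-B*08:01–HiBiT knock-in immortalized human myoblasts (C25cl48) stimulated with 4.0 ng/ml human IFN-beta and dosed with compound in a 12-point 1:3 titration (top final 46 uM). After 24 hrs at 37 C, HiBiT lytic luminescence or CellTiter Glo ATP read out.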

Where [3] appears, read: at 45.9 µM (top of the series), tumour line D.
Where [4] appears, read: at 46 µM (top of the series), tumour line A.
Where [5] appears, read: at 46.1 µM (top of the series), tumour line C.

Inconclusive results are not listed. Values without a mark were called inactive. The source made the active and inactive calls. The call rests on the fitted dose curve; in most records, active means well fitted curve in the direction sought with a large enough effect; inconclusive means small, poorly fitted or top-dose-only effect, or another doubt; inactive means no such curve, though single readings can be large; an effect the other way counts as inactive or inconclusive.
On the % scale 0 is the no-effect control and ±100 the full control effect; potency means the concentration at half of the fitted maximal effect.

As for `COC1(CC(C)C)NC(=O)C(O)(Cc2ccccc2)NC1=O` (stereo not drawn), the Potency entry in the assay with CASKI, in the assay on Es-2, in the assay with HeLa, in the assay on Hek293T, with JEG-3 and in the assay with OV90 was “inactive” each time. The Potency entry with PA-1, in the assay with SKOV3, with Tov-21-G and in the assay with Tov112D was “inactive” each time.

Take `C=CC(C)(O)CC/C=C(\C)C(=O)OCC1OC(OC2CCC3(C)C(CCC4(C)C3CC=C3C5CC(C)(C)C(O)CC5(C(=O)O)CCC34C)C2(C)C)C(O)C(OC2OC(CO)C(O)C(OC3OC(CO)C(O)C(OC4OC(COC5OC(CO)C(O)C(O)C5O)C(O)C(O)C4O)C3O)C2O)C1O` (stereo not drawn): the activity change, negative = cytotoxicity with CASKI is 11.9% [at 6.55 µM]; in the assay on Es-2 it was 0.769% [at 6.55 µM]; in the assay with HeLa it was 3.26% [at 6.55 µM]; in the assay on Hek293T it was 3.14% [at 6.55 µM]; in the assay with JEG-3, 7.76% [at 6.55 µM]; in the assay on OV90, 12.5% [at 6.55 µM]. In addition, the activity change, negative = cytotoxicity in the assay on PA-1 was 15.1% [at 6.55 µM]; with SKOV3, 0.954% [at 6.55 µM]; in the assay on Tov-21-G, 2.74% [at 6.55 µM]; in the assay on Tov112D, -3.38% [at 6.55 µM].

Turning to `CN1CCC(c2c[nH]c3ccc(NC(=O)c4ccc(F)cc4)cc23)CC1`, the Potency entry in the assay with CASKI, in the assay with Es-2, with HeLa, in the assay on Hek293T, in the assay on JEG-3 and with OV90 was “inactive” each time. Also, the Potency entry with PA-1, in the assay with SKOV3, with Tov-21-G and with Tov112D was “inactive” each time.

As to `COC1C=C([C@@H]2CC=C3[C@@]4(C)C(CC[C@]32C)[C@@]2(C)C=CC(=O)C(C)(C)C2C[C@H]4OC(C)=O)C(=O)O1` (stereo partly drawn), the Potency entry with CASKI, in the assay on Es-2, with HeLa, in the assay on Hek293T, with JEG-3 and in the assay on OV90 was “inactive” in each case. Moreover, the Potency result in the assay on PA-1, in the assay on SKOV3, in the assay on Tov-21-G and in the assay on Tov112D was “inactive” each time.

Consider `N[C@H](C(=O)O)[C@@H]1CC(Cl)=NO1`, for which the values for the activity, negative = cell killing in assay [1] (setting [3]) and in assay [1] (setting [4]) were -29.2% and -38.5%, respectively. Moreover, the Potency in assay [1] (tumour line C) is 6.51 µM (active).

As for `C[C@]12C=CC(=O)N[C@@H]1CC[C@@H]1[C@@H]2CC[C@]2(C)[C@@H](C(=O)Nc3cc(C(F)(F)F)ccc3C(F)(F)F)CC[C@@H]12`, the activity, negative = cell killing in [1] (setting [5]) is -29.8%.

`CN1CCC(CN2c3ccccc3Sc3ccccc32)C1` (stereo not drawn): in [1] (setting [5]), the activity, negative = cell killing is 0.543%. In addition, the Potency in assay [1] (tumour line A) is 7.08 µM (active); in [1] (tumour line B) it was 35.5 µM (active); in [1] (tumour line D), 17.8 µM (active).

As to `CCC/C=C/C(=O)O[C@H]1CC(C)(C)CC2[C@]13[C@H](O)O[C@@]21CCC2[C@@]4(C)CC[C@H](O[C@@H]5O[C@H](C(=O)O)[C@@H](O)[C@H](O[C@@H]6O[C@H](CO)[C@H](O)[C@H](O)[C@H]6O[C@@H]6O[C@@H](C)[C@H](O)[C@@H](O)[C@H]6O[C@@H]6OC[C@](O)(CO)[C@H]6O)[C@H]5O[C@@H]5O[C@H](CO)[C@H](O)[C@H](O)[C@H]5O)C(C)(C)C4CC[C@@]2(C)[C@]1(C)C[C@H]3OC(C)=O` (stereo partly drawn), the activity change, negative = cytotoxicity in the assay with CASKI is 2.37% [at 6.55 µM]; with Es-2, 2.55% [at 6.55 µM]; in the assay on HeLa, -1.33% [at 6.55 µM]; with Hek293T, -6.65% [at 6.55 µM]; with JEG-3, -6.17% [at 6.55 µM]; with OV90, -0.93% [at 6.55 µM]. Further, the activity change, negative = cytotoxicity was -0.307% [at 6.55 µM] in the assay with PA-1, 13% [at 6.55 µM] in the assay with SKOV3, 0.0885% [at 6.55 µM] with Tov-21-G and 1.84% [at 6.55 µM] in the assay on Tov112D.

Take `CC1=CC(=O)C[C@H]2[C@@H]1CC[C@@H](C)[C@]21CO[C@H](c2ccoc2)C1=O`: the Potency entry with CASKI, in the assay on Es-2, in the assay with HeLa, in the assay on Hek293T, in the assay on JEG-3 and in the assay with OV90 was “inactive” each time. For the same molecule, the Potency result in the assay with PA-1, in the assay on SKOV3, with Tov-21-G and with Tov112D was “inactive” in each case.

In the case of `CCCC(=O)O[C@]1(C(=O)COC(C)=O)CC[C@H]2[C@@H]3C[C@H](F)C4=CC(=O)C=C[C@]4(C)[C@@]3(F)[C@@H](O)C[C@@]21C`, the activity, negative = cell killing in assay [1] (at 45.9 µM (top of the series), tumour line B) was -13.7%; in assay [1] (setting [3]), -22.5%; in assay [1] (setting [4]) it was -29.1%; in assay [1] (setting [5]) it was -14.3%. For the same molecule, the Potency entry in the assay on astro is “inactive”.

On to `CC(=O)c1cnc2ccc(-c3cc(Cl)c(O)c(Cl)c3)nc2c1NC1CCC(CN(C)C)CC1` (stereo not drawn), for which the Potency in the assay with CASKI is 1 µM (active); with Es-2 it was 0.891 µM (active); in the assay on Hek293T, 0.562 µM (active); with PA-1 it was 0.501 µM (active); in the assay on SKOV3, 0.891 µM (active); in the assay on Tov112D, 0.447 µM (active). The Potency in assay [2] is 0.0991 µM (active). The activity change, negative = inhibition in assay [2] was -15.7%.

For `COC1CCCC/C(C)=C/C2C=C(C)C(C)C3C(CC(C)C)NC(=O)C23C(=O)C1` (stereo not drawn), the Potency result with CASKI, in the assay on HeLa, in the assay with Hek293T, with JEG-3, in the assay on OV90 and with PA-1 was “inactive” in each case. For the same molecule, the Potency entry in the assay on Tov-21-G and with Tov112D was “inactive” in each case.

Turning to `CN(C)C/C=C/C(=O)Nc1ccc(C(=O)Nc2cccc(Nc3ncc(Cl)c(-c4c[nH]c5ccccc45)n3)c2)cc1`, the Potency with CASKI was 0.794 µM (active); in the assay on Es-2, 1.78 µM (active); with HeLa it was 0.891 µM (active); with Hek293T, 1.26 µM (active); in the assay on JEG-3, 3.55 µM (active); in the assay with PA-1, 0.891 µM (active). The Potency is 0.631 µM (active) in the assay with Tov112D and 0.442 µM (active) in [2]. Besides, the activity change, negative = inhibition in assay [2] was -19.3%.

As to `O=S(=O)(O)c1ccc2c(N=Nc3ccc(S(=O)(=O)O)c4ccccc34)c(O)c(S(=O)(=O)O)cc2c1`, the activity, negative = cell killing in [1] (setting [3]) is -24.2%; in assay [1] (setting [5]), -9.01%.

For the molecule `CC(=O)O[C@@H]1[C@H](O[C@@H]2OC[C@](O)(CO)[C@H]2O)[C@@H](O[C@@H]2O[C@@H](C)[C@H](O)[C@@H](O)[C@H]2O)[C@H](OC(=O)[C@]23CCC(C)(C)C[C@H]2C2=CCC4[C@@]5(C)C[C@H](O)[C@H](O[C@@H]6O[C@H](C(=O)O)[C@@H](O)[C@H](O)[C@H]6O)[C@@](C)(C(=O)O)C5CC[C@@]4(C)[C@]2(C)CC3)O[C@@H]1C` (stereo partly drawn), the activity change, negative = cytotoxicity in the assay on CASKI is 0.959% [at 11.6 µM]; in the assay on Es-2, 1.8% [at 11.6 µM]; in the assay with HeLa it was 0.991% [at 11.6 µM]; with Hek293T it was 9.21% [at 11.6 µM]; with JEG-3 it was 0.39% [at 11.6 µM]; with OV90 it was 0.243% [at 11.6 µM]. In addition, the values for the activity change, negative = cytotoxicity in the assay with PA-1, with Tov-21-G and in the assay on Tov112D were -6.11% [at 11.6 µM], 1.94% [at 11.6 µM] and 2.89% [at 11.6 µM], respectively.

For the molecule `C=C1CC[C@@H]2[C@](C)(CC[C@H](O)[C@@]2(C)CCC=C(C)C)[C@@H]1Cc1c[nH]c2ccccc12`, the Potency result in the assay on CASKI, in the assay with Es-2, in the assay on HeLa, in the assay on Hek293T, in the assay with JEG-3 and with OV90 was “inactive” each time. For the same molecule, the Potency entry in the assay with PA-1, in the assay on Tov-21-G and in the assay with Tov112D was “inactive” throughout.
